This passage reports Potency results from PubChem BioAssay (Tox21).

Results filed as inconclusive are left out. Active and inactive are the calls of the source. The call rests on the fitted dose curve; in most records, active means well fitted curve in the direction sought with a large enough effect in the repeat runs; inconclusive means weak or mixed curves; inactive means no such curve, though single readings can be large; an effect the other way counts as inactive or inconclusive.

For experiment [1], the target named is Cytochrome P450 2C19 (Homo sapiens) (UniProt P33261). Kind of experiment: Cytochrome P450 Family 2 Subfamily C Member 19 (CYP2C19) small molecule antagonists: luciferase reporter qHTS assay (AID 1671197). Further: nearly all actives have a fitted effect of over 65% in size. Put shortly: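 Luminescent readout of CYP2C19 activity: luciferin product detected 20 min after adding detection reagent. Before that, compound and enzyme-substrate mix preincubated 10 min at room temperature; NADPH-regenerating system started a 1 h, 37C reaction. Ketoconazole as positive control.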
Chain of Cytochrome P450 2C19 (Homo sapiens) (P33261 whole entry, looked up): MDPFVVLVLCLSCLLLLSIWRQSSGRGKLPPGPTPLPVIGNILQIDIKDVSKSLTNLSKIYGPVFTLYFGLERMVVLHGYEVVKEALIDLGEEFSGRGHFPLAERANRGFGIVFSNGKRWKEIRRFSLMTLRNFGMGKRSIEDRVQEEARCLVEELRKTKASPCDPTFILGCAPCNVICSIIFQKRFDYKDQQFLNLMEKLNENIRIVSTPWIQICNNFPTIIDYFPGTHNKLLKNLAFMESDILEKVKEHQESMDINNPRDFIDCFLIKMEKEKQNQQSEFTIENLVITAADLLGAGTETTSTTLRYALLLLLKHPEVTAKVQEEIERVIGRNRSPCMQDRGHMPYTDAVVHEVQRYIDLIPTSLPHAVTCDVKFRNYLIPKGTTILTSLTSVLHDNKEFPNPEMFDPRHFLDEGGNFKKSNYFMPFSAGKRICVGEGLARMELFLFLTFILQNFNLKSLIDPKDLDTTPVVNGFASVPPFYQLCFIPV
(Reporter assays use an easily measured gene product as a stand-in for the process of interest.)

Experiment [2] addresses Cytochrome P450 1A2 (Homo sapiens) (UniProt P05177). As to the kind of experiment: Cytochrome P450 Family 1 Subfamily A Member 2 (CYP1A2) small molecule antagonists: luciferase reporter qHTS assay (AID 1671199). Further: nearly all actives have a fitted effect of over 50% in size. Put shortly: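 Luminescence readout (relative luminescence units) after luciferin detection reagent, 20 min RT. Preceded by 1 h room-temperature CYP1A2 reaction with NADPH regeneration solution following 10 min compound preincubation with enzyme and proluciferin substrate. Furafylline positive control.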

Experiment [3] addresses Cytochrome P450 3A4 (Homo sapiens) (UniProt P08684). As to the kind of experiment: Cytochrome P450 Family 3 Subfamily A Member 4 (CYP3A4) small molecule antagonists: luciferase reporter qHTS assay (AID 1671201). Further: nearly all actives have a fitted effect of over 50% in size. Put shortly:
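qHTS, 1536-well. CYP3A4 + proluciferin substrate, cpd 10 min RT → NADPH regen 1 h RT → detection reagent 20 min → luminescence (RLU). Ketoconazole positive control.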

The target in experiment [4] is Cytochrome P450 2C9 (Homo sapiens) (UniProt P11712). As to the kind of experiment: Cytochrome P450 Family 2 Subfamily C Member 9 (CYP2C9) small molecule antagonists: luciferase reporter qHTS assay (AID 1671198). Further: nearly all actives have a fitted effect of over 50% in size. Put shortly: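 P450-Glo proluciferin substrate with CYP2C9 enzyme; 10 min RT preincubation, then NADPH regeneration 1 h at 37C; luciferin detection reagent 20 min RT, luminescence in relative luminescence units.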
Chain of Cytochrome P450 2C9 (Homo sapiens) (P11712 whole entry, looked up): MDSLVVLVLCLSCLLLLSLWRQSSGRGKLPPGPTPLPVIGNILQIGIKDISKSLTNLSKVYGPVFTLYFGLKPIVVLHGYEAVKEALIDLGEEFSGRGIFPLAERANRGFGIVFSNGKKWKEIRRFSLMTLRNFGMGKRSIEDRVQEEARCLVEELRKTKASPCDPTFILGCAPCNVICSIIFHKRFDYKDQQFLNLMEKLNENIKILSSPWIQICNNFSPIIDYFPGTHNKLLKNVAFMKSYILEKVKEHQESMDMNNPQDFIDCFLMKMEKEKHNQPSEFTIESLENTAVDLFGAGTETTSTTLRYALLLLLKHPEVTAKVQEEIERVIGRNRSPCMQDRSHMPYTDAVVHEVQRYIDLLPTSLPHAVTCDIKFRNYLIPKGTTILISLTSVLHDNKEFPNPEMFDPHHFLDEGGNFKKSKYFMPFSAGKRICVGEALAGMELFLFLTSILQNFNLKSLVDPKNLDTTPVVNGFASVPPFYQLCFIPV

Experiment [5] deals with Voltage-gated inwardly rectifying potassium channel KCNH2 (Homo sapiens) (UniProt Q12809). As to the kind of experiment: Human Ether-a-go-go-Related Gene (hERG) channel small molecule antagonists: fluorescence cell-based qHTS assay (AID 1671200). Further: nearly all actives have a fitted effect of over 50% in size. Put shortly:
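Fluorescence at 540 nm emission (480 nm excitation) was recorded kinetically for 2 min at 1-second intervals once the thallium-containing stimulus reached cells previously loaded with FluxOR II dye.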
(hERG is a cardiac potassium channel; its block is linked to QT prolongation.)
Potency means the concentration at half of the fitted maximal effect.

Chain of Cytochrome P450 1A2 (Homo sapiens) (P05177 whole entry, looked up): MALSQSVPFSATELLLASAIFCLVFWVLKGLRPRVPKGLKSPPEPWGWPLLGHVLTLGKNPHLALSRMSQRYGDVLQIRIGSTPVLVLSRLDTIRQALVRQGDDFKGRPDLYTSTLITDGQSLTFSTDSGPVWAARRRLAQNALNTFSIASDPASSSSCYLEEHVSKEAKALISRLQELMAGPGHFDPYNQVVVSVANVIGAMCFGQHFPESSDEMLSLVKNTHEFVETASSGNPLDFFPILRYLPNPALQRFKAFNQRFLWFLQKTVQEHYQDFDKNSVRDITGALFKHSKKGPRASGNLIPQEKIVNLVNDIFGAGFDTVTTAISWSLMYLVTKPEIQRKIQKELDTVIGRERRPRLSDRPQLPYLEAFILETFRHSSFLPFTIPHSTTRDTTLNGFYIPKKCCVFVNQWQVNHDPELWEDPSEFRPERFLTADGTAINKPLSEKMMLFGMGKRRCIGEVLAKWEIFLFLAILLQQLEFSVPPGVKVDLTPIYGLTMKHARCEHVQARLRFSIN
Chain of Cytochrome P450 3A4 (Homo sapiens) (P08684 whole entry, looked up): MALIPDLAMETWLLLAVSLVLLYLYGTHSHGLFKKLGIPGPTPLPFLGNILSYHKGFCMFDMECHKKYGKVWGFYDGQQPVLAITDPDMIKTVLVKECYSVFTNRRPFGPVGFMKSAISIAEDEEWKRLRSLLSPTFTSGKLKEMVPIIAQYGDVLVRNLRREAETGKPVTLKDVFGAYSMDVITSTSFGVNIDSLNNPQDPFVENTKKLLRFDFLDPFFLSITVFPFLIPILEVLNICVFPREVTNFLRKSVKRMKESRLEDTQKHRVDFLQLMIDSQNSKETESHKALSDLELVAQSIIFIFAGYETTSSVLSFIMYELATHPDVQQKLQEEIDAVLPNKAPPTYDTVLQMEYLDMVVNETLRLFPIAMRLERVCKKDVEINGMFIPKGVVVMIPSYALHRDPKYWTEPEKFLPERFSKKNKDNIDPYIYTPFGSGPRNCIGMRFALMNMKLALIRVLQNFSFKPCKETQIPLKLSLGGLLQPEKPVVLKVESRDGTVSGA
Chain of Voltage-gated inwardly rectifying potassium channel KCNH2 (Homo sapiens) (Q12809 whole entry, looked up): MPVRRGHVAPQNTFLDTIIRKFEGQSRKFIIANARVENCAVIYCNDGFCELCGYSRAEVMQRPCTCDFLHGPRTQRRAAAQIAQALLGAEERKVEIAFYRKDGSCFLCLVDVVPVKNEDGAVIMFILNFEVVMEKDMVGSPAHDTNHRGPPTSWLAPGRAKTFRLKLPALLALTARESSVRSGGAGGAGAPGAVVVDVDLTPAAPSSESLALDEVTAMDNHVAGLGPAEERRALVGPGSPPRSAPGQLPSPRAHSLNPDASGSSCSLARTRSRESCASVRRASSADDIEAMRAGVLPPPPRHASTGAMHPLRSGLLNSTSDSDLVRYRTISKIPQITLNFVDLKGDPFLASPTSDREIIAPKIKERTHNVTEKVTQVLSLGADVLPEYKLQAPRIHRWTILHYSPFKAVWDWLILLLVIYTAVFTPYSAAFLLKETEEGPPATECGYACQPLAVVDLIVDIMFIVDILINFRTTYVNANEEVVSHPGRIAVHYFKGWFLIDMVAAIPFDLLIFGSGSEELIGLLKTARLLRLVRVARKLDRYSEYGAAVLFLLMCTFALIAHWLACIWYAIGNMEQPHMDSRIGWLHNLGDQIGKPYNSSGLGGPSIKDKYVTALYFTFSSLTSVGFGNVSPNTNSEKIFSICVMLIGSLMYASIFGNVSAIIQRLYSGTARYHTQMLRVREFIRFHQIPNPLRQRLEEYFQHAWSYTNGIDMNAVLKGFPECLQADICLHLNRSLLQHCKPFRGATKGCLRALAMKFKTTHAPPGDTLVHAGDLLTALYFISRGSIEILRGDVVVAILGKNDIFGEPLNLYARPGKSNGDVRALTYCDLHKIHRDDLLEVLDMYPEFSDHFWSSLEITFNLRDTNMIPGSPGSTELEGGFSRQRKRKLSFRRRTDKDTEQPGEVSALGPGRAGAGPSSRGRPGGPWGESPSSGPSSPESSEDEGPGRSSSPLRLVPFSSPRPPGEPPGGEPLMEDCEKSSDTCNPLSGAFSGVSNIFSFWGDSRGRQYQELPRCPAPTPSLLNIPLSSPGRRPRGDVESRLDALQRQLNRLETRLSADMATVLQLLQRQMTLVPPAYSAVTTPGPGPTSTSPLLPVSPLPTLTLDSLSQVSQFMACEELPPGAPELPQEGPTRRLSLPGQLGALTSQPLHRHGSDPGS

Consider `C[N+]1(CC2COC(c3ccccc3)(C3CCCCC3)O2)CCCCC1` (configuration not stated), for which the Potency entry in experiment [1] and in experiment [2] was “inactive” each time. In experiment [3], the Potency was 3.89 µM (active).

Take `C=C(C)C(=O)OCCO`: the Potency entry in experiment [4], in experiment [2], in experiment [5] and in experiment [3] was “inactive” each time.

With `CCCCCCCCCCCCCCOS(=O)(=O)O`, the Potency result in experiment [1], in experiment [2] and in experiment [3] was “inactive” in each case.

For the compound `CCOC(=O)C(=O)CCc1ccccc1`, the Potency in experiment [1] was 8.71 µM (active). The Potency result in experiment [2], in experiment [5] and in experiment [3] was “inactive” in each case.

For the compound `O=C(O)c1ccc(-n2nc(-c3ccccc3O)nc2-c2ccccc2O)cc1`, the Potency entry in experiment [1], in experiment [2], in experiment [5] and in experiment [3] was “inactive” throughout.

Take `O=C(O)C(S)C(S)C(=O)O` (configuration not stated): the Potency result in experiment [1], in experiment [2] and in experiment [3] was “inactive” each time.

Regarding `O=C1OC(=O)C2C3C=CC(C3)C12` (configuration not stated), the Potency result in experiment [1], in experiment [2] and in experiment [3] was “inactive” each time.

Turning to `Nc1cccc([N+](=O)[O-])c1`, the Potency was 69.5 µM (active) in experiment [1] and 39.1 µM (active) in experiment [2]. Also, the Potency result in experiment [3] is “inactive”.

Regarding `C=C(C)C(=O)OCC`, the Potency entry in experiment [4], in experiment [2], in experiment [5] and in experiment [3] was “inactive” throughout.

`O=C(O)c1ccccc1Cl`: the Potency entry in experiment [1], in experiment [2] and in experiment [3] was “inactive” in each case.

As for `CCC(C)c1cc(C(C)(C)C)c(O)c(C(C)(C)C)c1` (configuration not stated), the Potency entry in experiment [1] is “inactive”. Also, the Potency in experiment [2] was 62.1 µM (active); in experiment [3], 19.6 µM (active).

`CCC(CC)Nc1ccc(C)c(C)c1`: the Potency in experiment [1] is 7.1 µM (active); in experiment [2], 5.64 µM (active). In addition, the Potency entry in experiment [5] and in experiment [3] was “inactive” each time.

With `CCN(CC)CCOC(=O)C(Cc1cccc2ccccc12)CC1CCCO1` (configuration not stated), the Potency entry in experiment [4] is “inactive”.

Consider `c1ccc(C(O[C@H]2CCCN(CCc3ccc4c(c3)OCO4)C2)c2ccccc2)cc1`, for which the Potency in experiment [4] is 15.5 µM (active); in experiment [2] it was 30.9 µM (active); in experiment [5], 0.535 µM (active).

For the compound `CC[N+](C)(CC)CCOC(=O)C(O)(c1ccccc1)C1CCCCC1` (configuration not stated), the Potency result in experiment [4] and in experiment [2] was “inactive” throughout.
